In PubChem BioAssay (Tox21):
Records with an inconclusive call do not appear. Activity calls are given as the source filed them. Unless noted, calls come from the whole dose curve.

How the values were obtained:
[1] = Nuclear factor erythroid 2-related factor 2/antioxidant responsive element (Nrf2/ARE) small molecule agonists: qHTS cell viability counter screen in human keratinocytes (AID 1919968; active = well fitted curve in the direction sought with a large enough effect in the repeat runs; an effect the other way counts as inactive or inconclusive; note: nearly all actives have a fitted effect of over 55% in size; note: potency is the fitted concentration of half-maximal effect)
In short: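 Cytotoxicity was multiplexed with the Nrf2/ARE luciferase assay in the same wells. Stably transfected HaCaT keratinocytes were treated with test compounds for 23 h at 37 C. Cell viability was then measured by CellTiter-Fluor fluorescence.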

[2] = Nuclear factor erythroid 2-related factor 2/antioxidant responsive element (Nrf2/ARE) small molecule agonists: luciferase reporter gene qHTS assay in human keratinocytes (AID 1919969); note: nearly all actives have a fitted effect of over 35% in size
[3] = target: Gonadotropin-releasing hormone receptor (Homo sapiens) (UniProt P30968); test: Human gonadotropin-releasing hormone receptor (GnRHR) small molecule agonists, calcium flux assay in GnRHR-HEK293 cells (AID 1920063); note: nearly all actives have a fitted effect of over 35% in size
Sequence of Gonadotropin-releasing hormone receptor (Homo sapiens) (P30968 whole entry, looked up): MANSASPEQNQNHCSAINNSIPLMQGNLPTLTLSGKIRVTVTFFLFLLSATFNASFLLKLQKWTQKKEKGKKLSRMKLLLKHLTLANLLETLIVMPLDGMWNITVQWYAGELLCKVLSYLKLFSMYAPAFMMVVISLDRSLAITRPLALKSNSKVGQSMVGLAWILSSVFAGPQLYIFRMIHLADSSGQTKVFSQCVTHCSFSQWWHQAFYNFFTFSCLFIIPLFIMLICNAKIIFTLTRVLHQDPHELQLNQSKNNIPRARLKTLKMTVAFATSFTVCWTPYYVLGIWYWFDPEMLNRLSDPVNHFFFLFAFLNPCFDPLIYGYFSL
In short: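 Agonist activity was measured as intracellular calcium flux in HEK293 cells engineered to stably express human GnRHR. After dye loading for 1 hour at 37 C, compounds in DMSO were added and fluorescence was followed for 3 minutes.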

[4] = target: KiSS-1 receptor (Homo sapiens) (UniProt Q969F8); test: Human kisspeptin (KISS1R) small molecule agonists, calcium flux assay in KISS1R-HEK293 cells (AID 1920064; active = well fitted curve in the direction sought with a large enough effect in the repeat runs; an effect the other way counts as inactive or inconclusive)
Sequence of KiSS-1 receptor (Homo sapiens) (Q969F8 whole entry, looked up): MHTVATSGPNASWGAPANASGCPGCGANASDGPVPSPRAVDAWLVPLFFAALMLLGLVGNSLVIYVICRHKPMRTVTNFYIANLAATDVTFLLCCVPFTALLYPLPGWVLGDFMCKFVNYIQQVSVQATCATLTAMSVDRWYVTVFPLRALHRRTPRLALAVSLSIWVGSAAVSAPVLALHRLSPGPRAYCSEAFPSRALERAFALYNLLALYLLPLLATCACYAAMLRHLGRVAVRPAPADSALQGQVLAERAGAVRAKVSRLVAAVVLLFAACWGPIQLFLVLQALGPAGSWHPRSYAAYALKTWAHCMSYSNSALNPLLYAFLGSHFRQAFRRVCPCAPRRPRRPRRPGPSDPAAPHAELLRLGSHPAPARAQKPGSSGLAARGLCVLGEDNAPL
In short: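 Agonist activity is monitored as intracellular calcium rise in engineered HEK293 cells carrying human KISS1R. Cells are dye-loaded for 1 h at 37 C before compound addition, and fluorescence is recorded for 3 min.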

[5] = G protein-coupled receptor (GPCR) small molecule agonists, calcium flux assay: HEK293 wild type cell line counter screen (AID 1920065)
In short: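 Seed cells, incubate 18 h (37 C, 5% CO2); add calcium dye, 1 h at 37 C; pin-transfer compounds, ATP control or DMSO; read fluorescence 480/540 nm each second for 3 min.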

[6] = p53 small molecule agonists, cell-based qHTS assay with human liver microsomes: qHTS cell viability counter screen (AID 1963579); note: nearly all actives have a fitted effect of over 45% in size; note: potency is the fitted concentration of half-maximal effect
In short: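 p53RE-bla cells, 4,000/well, dosed 5 hours after plating, with human liver microsomes (0.5 mg/mL final) plus NADPH (0.5 mg/mL final), 16 hours at 37 C. Viability read as CellTiter-Glo luminescence after 30 min at room temperature.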

[7] = p53 small molecule agonists, cell-based qHTS assay with rat liver microsomes: qHTS cell viability counter screen (AID 1963580); note: nearly all actives have a fitted effect of over 45% in size
In short: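 Counter screen for cytotoxicity under metabolic activation: rat liver microsomes and NADPH, 0.5 mg/mL final each, added with compounds to p53RE-bla HCT-116 cells; 16 h at 37 C, then ATP luminescence read.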

[8] = p53 small molecule agonists, cell-based qHTS assay: qHTS cell viability counter screen (AID 1963581); note: nearly all actives have a fitted effect of over 45% in size
In short: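 Viability was counter-screened in parallel with the p53 agonist reporter by measuring intracellular ATP luminescence in the same HCT-116 p53RE-bla wells after 16 h compound treatment at 37 C.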

[9] = p53 small molecule agonists, cell-based qHTS assay (AID 1963582; active = well fitted activation curve with a large enough effect in the signal ratio in the repeat runs, not every such curve was filed as active; the % refers to the signal ratio)
In short: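 Cells carrying a p53-responsive bla reporter are treated with test compounds for 16 h at 37 C; beta-lactamase activity is then detected with LiveBLAzer B/G FRET substrate after 2 h at room temperature.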

[10] = target: Beta-2 adrenergic receptor (Homo sapiens) (UniProt P07550); test: Adrenergic beta2 receptor (ADRB2) small molecule antagonists, cell-based qHTS assay (AID 1963592); note: nearly all actives have a fitted effect of over 50% in size; note: potency is the fitted concentration of half-maximal effect; for activity change, negative = inhibition: series mostly up to about 92 µM
Sequence of Beta-2 adrenergic receptor (Homo sapiens) (P07550 whole entry, looked up): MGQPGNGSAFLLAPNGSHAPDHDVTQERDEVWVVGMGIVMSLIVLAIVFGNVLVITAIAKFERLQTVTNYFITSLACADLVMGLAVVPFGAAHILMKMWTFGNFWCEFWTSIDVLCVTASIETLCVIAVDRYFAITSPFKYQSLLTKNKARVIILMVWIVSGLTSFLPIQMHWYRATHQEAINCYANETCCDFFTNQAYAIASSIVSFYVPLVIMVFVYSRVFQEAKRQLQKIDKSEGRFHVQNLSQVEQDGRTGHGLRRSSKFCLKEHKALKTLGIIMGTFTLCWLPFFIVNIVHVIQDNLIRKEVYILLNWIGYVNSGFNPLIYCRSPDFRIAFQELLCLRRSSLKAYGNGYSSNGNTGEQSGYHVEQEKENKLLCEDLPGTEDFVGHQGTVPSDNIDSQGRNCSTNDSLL
In short: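 Assay format: CHO-ADRB2 cells, 18-20hr seeding at 37C/5% CO2, then compound plus 1nM isoproterenol agonist mix for 0.5hr RT. Homogeneous time-resolved fluorescence cAMP detection after 1hr, expressed as 665/615 nm ratio.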

[11] = target: D(2) dopamine receptor (Homo sapiens) (UniProt P14416); test: Dopamine D2 receptor (DRD2) small molecule agonists, cell-based qHTS assay (AID 1963594); note: nearly all actives have a fitted effect of over 35% in size
Sequence of D(2) dopamine receptor (Homo sapiens) (P14416 whole entry, looked up): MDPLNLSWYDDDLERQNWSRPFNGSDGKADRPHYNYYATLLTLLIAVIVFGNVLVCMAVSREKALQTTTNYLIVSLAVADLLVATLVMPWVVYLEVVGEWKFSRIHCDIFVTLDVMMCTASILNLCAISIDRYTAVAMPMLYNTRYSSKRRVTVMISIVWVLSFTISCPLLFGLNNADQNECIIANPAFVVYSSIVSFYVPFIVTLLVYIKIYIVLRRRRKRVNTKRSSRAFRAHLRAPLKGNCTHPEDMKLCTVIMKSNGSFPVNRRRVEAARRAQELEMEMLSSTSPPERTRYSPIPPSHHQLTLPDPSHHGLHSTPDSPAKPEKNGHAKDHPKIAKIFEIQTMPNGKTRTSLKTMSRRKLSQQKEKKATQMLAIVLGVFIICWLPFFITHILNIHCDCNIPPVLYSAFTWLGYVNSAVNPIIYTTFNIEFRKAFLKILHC
In short: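 HEK293 cells stably expressing DRD2 were cultured 24 h at 37 C, then given Ro20-1724 (0.1 mM final) and compounds for 10 min at room temperature. NKH477 (200nM) was then added for 30 min. cAMP was read by HTRF.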

[12] = target: D(2) dopamine receptor (Homo sapiens) (UniProt P14416); test: Dopamine D2 receptor (DRD2) small molecule antagonists, cell-based qHTS assay (AID 1963595; active = well fitted inhibition curve with a large enough effect in the signal ratio in the repeat runs, with a control signal flat; the % refers to the signal ratio; note: potency is the fitted concentration of half-maximal effect)
In short: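 Antagonist mode in DRD2-HEK293 cells: after compound addition with 0.1 mM Ro20-1724, cells received quinpirole (12 nM) and NKH477 (200 nM) for 30 min at room temperature; HTRF cAMP read after 1 h detection.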

[13] = p53 small molecule agonists, cell-based qHTS assay with rat liver microsomes (AID 1963578)
In short: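 p53RE-bla cells, 4,000/well, pre-incubated 5 h, then given compounds plus rat liver microsomes (0.5 mg/mL final) and NADPH (0.5 mg/mL final). Incubation 16 h at 37 C; beta-lactamase reporter read by LiveBLAzer fluorescence after 2 h at room temperature.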

[14] = target: Muscarinic acetylcholine receptor M1 (Homo sapiens) (UniProt P11229); test: Cholinergic receptor muscarinic 1 (CHRM1) small molecule antagonists, cell-based qHTS assay (AID 1963588); note: nearly all actives have a fitted effect of over 40% in size
Sequence of Muscarinic acetylcholine receptor M1 (Homo sapiens) (P11229 whole entry, looked up): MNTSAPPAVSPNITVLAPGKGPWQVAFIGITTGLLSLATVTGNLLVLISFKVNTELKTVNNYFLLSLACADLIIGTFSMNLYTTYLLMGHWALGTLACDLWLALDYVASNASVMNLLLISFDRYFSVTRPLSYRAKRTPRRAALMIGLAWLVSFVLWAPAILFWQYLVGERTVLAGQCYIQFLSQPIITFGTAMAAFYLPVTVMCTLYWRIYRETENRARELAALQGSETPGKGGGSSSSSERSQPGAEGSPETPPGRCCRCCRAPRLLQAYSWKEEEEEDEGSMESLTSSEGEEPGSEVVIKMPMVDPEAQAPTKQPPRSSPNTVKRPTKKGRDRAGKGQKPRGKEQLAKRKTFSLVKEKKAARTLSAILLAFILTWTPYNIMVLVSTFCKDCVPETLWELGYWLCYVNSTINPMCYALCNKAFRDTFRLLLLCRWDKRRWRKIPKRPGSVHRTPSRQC
In short: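 Compounds were tested at 15 concentrations in three independent runs. Dye-loaded CHRM1-CHO cells were exposed 5 min at room temperature before stimulation by acetylcholine added at 50nM. Intracellular calcium was read kinetically on FDSS for 3 min.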

[15] = cAMP Responsive Elements (CRE) small molecule agonists, cell-based qHTS assay (AID 1963590)
In short: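 Cells carrying a CRE-driven beta-lactamase reporter (HEK 293T) are seeded, incubated overnight (18 h), and treated with test compounds for 3 h at 37 C; reporter activity is then detected with a FRET substrate after 2 h at room temperature.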

[16] = target: Beta-2 adrenergic receptor (Homo sapiens) (UniProt P07550); test: Adrenergic beta2 receptor (ADRB2) small molecule agonists, cell-based qHTS assay (AID 1963593);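 note: CHO cells stably overexpressing human ADRB2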
In short: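 CHO cells stably over-expressing ADRB2 were plated overnight at 37C, then dosed with compounds plus a stimulation mix containing 100uM IBMX and 25uM Ro-20-1724 for 0.5hr at room temperature. cAMP was measured by HTRF competition, 1hr.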

[17] = target: 5-hydroxytryptamine receptor 2A (Homo sapiens) (UniProt P28223); test: 5-hydroxytryptamine receptor 2A (HTR2A) small molecule agonists, cell-based qHTS assay (AID 1963587); note: nearly all actives have a fitted effect of over 30% in size; note: potency is the fitted concentration of half-maximal effect
Sequence of 5-hydroxytryptamine receptor 2A (Homo sapiens) (P28223 whole entry, looked up): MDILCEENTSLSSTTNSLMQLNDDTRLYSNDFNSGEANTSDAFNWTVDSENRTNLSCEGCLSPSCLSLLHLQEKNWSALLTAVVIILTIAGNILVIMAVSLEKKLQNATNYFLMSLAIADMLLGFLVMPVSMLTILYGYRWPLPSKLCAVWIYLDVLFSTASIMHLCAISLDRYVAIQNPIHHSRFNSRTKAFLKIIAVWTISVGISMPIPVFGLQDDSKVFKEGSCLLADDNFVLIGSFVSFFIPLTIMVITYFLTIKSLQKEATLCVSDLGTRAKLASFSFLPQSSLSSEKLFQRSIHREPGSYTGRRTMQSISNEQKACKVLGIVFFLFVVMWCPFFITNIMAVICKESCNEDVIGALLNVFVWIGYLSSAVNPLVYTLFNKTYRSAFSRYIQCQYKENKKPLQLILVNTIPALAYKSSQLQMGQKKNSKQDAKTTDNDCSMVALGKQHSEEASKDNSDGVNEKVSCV
In short: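 HTR2A-CHO cells, plated 18 h at 37 C/5% CO2, dye-loaded 1 h at 37 C; compounds in DMSO added by pin tool (agonist mode). Intracellular calcium flux read as kinetic fluorescence on FDSS over 2 min at 1 s intervals.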

[18] = target: Muscarinic acetylcholine receptor M1 (Homo sapiens) (UniProt P11229); test: Cholinergic receptor muscarinic 1 (CHRM1) small molecule agonists, cell-based qHTS assay (AID 1963589); note: nearly all actives have a fitted effect of over 35% in size
In short: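 Cells were plated and incubated 18 h at 37 C/5% CO2, loaded with calcium dye for 1 h at 37 C, then treated with compounds in DMSO. Fluorescence was recorded kinetically at 1 sec intervals.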

[19] = cAMP Responsive Elements (CRE) small molecule antagonists, cell-based qHTS assay (AID 1963591; active = well fitted inhibition curve with a large enough effect in the signal ratio in the repeat runs, not every such curve was filed as active; the % refers to the signal ratio)
In short: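 Cells (CRE-bla HEK 293T, DMEM with 10% dialyzed FBS and 25 mM HEPES) are seeded and incubated 18 h. Compounds are added with NKH477 agonist at 0.25 uM final for 3 h, then FRET substrate for 2 h.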

[20] = target: 5-hydroxytryptamine receptor 2A (Homo sapiens) (UniProt P28223); test: 5-hydroxytryptamine receptor 2A (HTR2A) small molecule antagonists, cell-based qHTS assay (AID 1963586); note: nearly all actives have a fitted effect of over 45% in size
In short: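 CHO cells stably expressing human HTR2A were plated for 18 h at 37 C, then loaded with calcium dye for 1 h. Compounds were preincubated 5 min at room temperature before DOI (4 nM solution) was added. Kinetic fluorescence was read for 3 min.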
% is set by controls: 0 for no effect and ±100 for the full control effect.

C[C@H]1C[C@H]2[C@@H]3CCC4=CC(=O)C=C[C@]4(C)[C@@]3(Cl)[C@@H](O)C[C@]2(C)[C@@]1(O)C(=O)CO
inactive: Potency [1] | Potency [2] | Potency [3] | Potency [4] | Potency [5] | Potency [6] | Potency [7] | Potency [8] | Potency [9] | Potency [10] | Potency [11] | Potency [12]

COCCOc1cc2cc(C(=O)NC3CCN(C(C)C)CC3)n(CC(=O)Nc3ccc(Cl)cn3)c2cn1
inactive: Potency [1] | Potency [2] | Potency [3] | Potency [4] | Potency [5] | Potency [13] | Potency [6] | Potency [8] | Potency [9] | Potency [14] | Potency [15] | Potency [10] | Potency [16]

Cn1ccc2cc3c(cc21)CCN3C(=O)Nc1cccnc1
inactive: activity change, negative = cytotoxicity [1] 3.31% [at 19 µM] | activity, positive = activation [2] 26.3% [at 19 µM] | activity change [3] -0.165% [at 11.8 µM, active compounds read high] | activation [4] -2.7% [at 15.8 µM] | activation [5] 0.454% [at 11.8 µM] | activation [13] -2.12% [at 13.6 µM] | activity change, negative = cytotoxicity [6] -7.75% [at 13.5 µM] | activity change, negative = cytotoxicity [8] -10.9% [at 13.5 µM] | activation [9] -0.168% [at 13.5 µM] | activation [17] -6.77% [at 15.9 µM] | activity, negative = inhibition [14] 8.54% [at 12.6 µM] | activation [18] -0.375% [at 15.8 µM] | activation [15] 13.1% [at 19 µM] | activity change, negative = inhibition [19] 0.0268% [at 18.9 µM] | activity change, negative = inhibition [10] 0.687% [at 19 µM] | activation [16] -9.02% [at 19 µM] | activation [11] 16.6% [at 19 µM] | activity change, negative = inhibition [12] -0.697% [at 18.9 µM]

CCc1cccc2c(CCO)c[nH]c12
inactive: Potency [1] | Potency [2] | Potency [3] | Potency [4] | Potency [5] | Potency [13] | Potency [7] | Potency [8] | Potency [9] | Potency [20] | Potency [17] | Potency [14] | Potency [18] | Potency [15] | Potency [19] | Potency [10] | Potency [16] | Potency [11] | Potency [12]

CC(=O)OCCC(C)CC(C)(C)C (configuration not stated)
inactive: Potency [1] | Potency [2] | Potency [3] | Potency [4] | Potency [5] | Potency [13] | Potency [6] | Potency [8] | Potency [9] | Potency [20] | Potency [17] | Potency [14] | Potency [18] | Potency [15] | Potency [19] | Potency [16] | Potency [12]

Nc1cc(Cl)cc(S(=O)(=O)O)c1O
inactive: Potency [1] | Potency [2] | Potency [3] | Potency [4] | Potency [5] | Potency [6] | Potency [7] | Potency [8] | Potency [20] | Potency [17] | Potency [14] | Potency [18] | Potency [15] | Potency [19] | Potency [10]

COC(=O)C1=C(C)NC(C)=C(C(=O)OCC(C)=O)C1c1ccccc1[N+](=O)[O-] (configuration not stated)
inactive: Potency [1] | Potency [2] | Potency [3] | Potency [4] | Potency [5] | Potency [13] | Potency [7] | Potency [8] | Potency [9] | Potency [20] | Potency [18] | Potency [15] | Potency [19] | Potency [10] | Potency [11] | Potency [12]

CN(C)CCOc1ccc(/C(=C(/CCCl)c2ccccc2)c2ccccc2)cc1
active: Potency [1] 22.8 µM | Potency [6] 30.3 µM | Potency [17] 40.9 µM | Potency [10] 57.2 µM | Potency [12] 57.2 µM
inactive: Potency [2] | Potency [3] | Potency [4] | Potency [5] | Potency [13] | Potency [14] | Potency [11]
